Here are results for 23 compounds from the supplement of paper PMC6279402.

Structures can show the parent of a compound that is named as a salt. ± gives the standard deviation of the averaged measurements.

The assay relates to A549. The experiment in a line: relative viability (normalised to negative control = 1, bortezomib = 0) (fraction); higher = less cytotoxic. The note with it: inflammatory serum-free RHB-A with cytokines + LPS, 5 d + 24 h CellTiter-Blue. Background: Alamar Blue is a resazurin reagent that responds to reducing activity.
[1] abbreviates: compound 30 nM, GSK126 pretreatment: 5 uM GSK126.
The mark [2] stands for this setting: compound 30 nM, GSK126 pretreatment: none (vehicle).
Where [3] appears, read: compound 300 nM, GSK126 pretreatment: 5 uM GSK126.
The mark [4] stands for this setting: compound 300 nM, GSK126 pretreatment: none (vehicle).

As to `Nc1ccn([C@@H]2O[C@H](CO)[C@@H](O)C2(F)F)c(=O)n1` [Gemcitabine hydrochloride; Gemcitabine HCl], the relative viability by setting is: under setting [1], 0.396 ± 0.12; under setting [2], 0.264 ± 0.087; under setting [3], 0.39 ± 0.093; under setting [4], 0.19 ± 0.087.

For the compound `C=CC(=O)Nc1cccc(Sc2nc(Nc3ccc(N4CCN(C)CC4)cc3)ncc2Cl)c1`, the relative viability runs as follows: under setting [1], 0.859 ± 0.1; under setting [2], 0.815 ± 0.085; under setting [3], 0.475 ± 0.1; under setting [4], 0.477 ± 0.083.

Take `O=C(Nc1c[nH]nc1-c1nc2ccc(CN3CCOCC3)cc2[nH]1)NC1CC1`: the relative viability runs as follows: under setting [1], 0.71 ± 0.039; under setting [2], 0.663 ± 0.021; under setting [3], 0.336 ± 0.034; under setting [4], 0.279 ± 0.077.

Consider `CC(C)(C)c1cc(NC(=O)Nc2ccc(-c3cn4c(n3)sc3cc(OCCN5CCOCC5)ccc34)cc2)no1`, for which the relative viability runs as follows: under setting [1], 0.952 ± 0.016; under setting [2], 0.898 ± 0.068; under setting [3], 1.05 ± 0.087; under setting [4], 1 ± 0.031.

Take `Cc1csc(-c2nnc(Nc3ccc(Oc4ncccc4-c4ccnc(N)n4)cc3)c3ccccc23)c1`: the relative viability runs as follows: under setting [1], 0.692 ± 0.11; under setting [2], 0.593 ± 0.11; under setting [3], 0.512 ± 0.076; under setting [4], 0.441 ± 0.061.

As for `CC(=O)O[C@H]1C(=O)[C@@]2(C)[C@H]([C@H](OC(=O)c3ccccc3)[C@]3(O)C[C@H](OC(=O)[C@H](O)[C@@H](NC(=O)c4ccccc4)c4ccccc4)C(C)=C1C3(C)C)[C@]1(OC(C)=O)CO[C@@H]1C[C@@H]2O` [Paclitaxel; Taxol], the relative viability runs as follows: under setting [1], 0.391 ± 0.044; under setting [2], 0.242 ± 0.009; under setting [3], 0.368 ± 0.077; under setting [4], 0.301 ± 0.048.

As for `Cc1cn(-c2cc(NC(=O)c3ccc(C)c(Nc4nccc(-c5cccnc5)n4)c3)cc(C(F)(F)F)c2)cn1` [Nilotinib], the relative viability runs as follows: under setting [1], 1.02 ± 0.13; under setting [2], 0.993 ± 0.089; under setting [3], 1.14 ± 0.17; under setting [4], 1.07 ± 0.069.

For the compound `O=C1C(c2c(O)[nH]c3ccccc23)=Nc2ccccc21` [Indirubin; INDIRUBIN], the relative viability runs as follows: under setting [1], 0.788 ± 0.038; under setting [2], 0.796 ± 0.041; under setting [3], 0.762 ± 0.078; under setting [4], 0.807 ± 0.045.

Regarding `CCC[C@H](NC(=O)/C(C#N)=C/c1cccc(Br)n1)c1ccccc1`, the relative viability reads like this: under setting [1], 0.926 ± 0.078; under setting [2], 0.929 ± 0.044; under setting [3], 0.973 ± 0.14; under setting [4], 1.04 ± 0.065.

Consider `CN(C)Cc1cccc(N=C(c2ccccc2)c2c(O)[nH]c3cc(C(=O)N(C)C)ccc23)c1`, for which the relative viability by setting is: under setting [1], 0.839 ± 0.14; under setting [2], 0.864 ± 0.16; under setting [3], 0.954 ± 0.16; under setting [4], 1.04 ± 0.16.

Regarding `Cc1cc(Nc2cc(N3CCN(C)CC3)nc(/C=C/c3ccccc3)n2)n[nH]1`, the relative viability came out at 0.897 ± 0.13 under setting [1], 0.929 ± 0.11 under setting [2], 0.827 ± 0.17 under setting [3] and 0.769 ± 0.04 under setting [4].

In the case of `COc1cccc2c1C(=O)c1c(O)c3c(c(O)c1C2=O)C[C@@](O)(C(C)=O)C[C@@H]3O[C@H]1C[C@H](N)[C@H](O)[C@H](C)O1` [Daunorubicin hydrochloride; Daunorubicin HCl], the relative viability stood at 0.839 ± 0.095 under setting [1], 0.765 ± 0.056 under setting [2], 0.133 ± 0.019 under setting [3] and 0.143 ± 0.021 under setting [4].

Take `O=C1NC(=O)/C(=C\c2ccc3nccnc3c2)S1`: the relative viability runs as follows: under setting [1], 0.877 ± 0.1; under setting [2], 0.854 ± 0.032; under setting [3], 0.915 ± 0.14; under setting [4], 0.946 ± 0.17.

Take `Nc1ncnc2c1c(-c1cnc3[nH]ccc3c1)nn2C1CCCC1`: the relative viability runs as follows: under setting [1], 0.767 ± 0.06; under setting [2], 0.797 ± 0.071; under setting [3], 0.494 ± 0.039; under setting [4], 0.533 ± 0.069.

`COc1cc(Nc2ncc3c(n2)-c2ccc(Cl)cc2C(c2c(F)cccc2OC)=NC3)ccc1C(=O)O`: the relative viability is, setting by setting: under setting [1], 0.804 ± 0.087; under setting [2], 0.821 ± 0.044; under setting [3], 0.523 ± 0.11; under setting [4], 0.381 ± 0.048.

For the compound `O=C(Cc1ccc(-c2ccc(OCCN3CCOCC3)cc2)cn1)NCc1ccccc1`, the relative viability came out at 0.319 ± 0.065 under setting [1], 0.211 ± 0.026 under setting [2], 0.388 ± 0.049 under setting [3] and 0.248 ± 0.05 under setting [4].

As to `Cc1c2oc3c(C)ccc(C(=O)N[C@@H]4C(=O)N[C@H](C(C)C)C(=O)N5CCC[C@H]5C(=O)N(C)CC(=O)N(C)[C@@H](C(C)C)C(=O)O[C@@H]4C)c3nc-2c(C(=O)N[C@@H]2C(=O)N[C@H](C(C)C)C(=O)N3CCC[C@H]3C(=O)N(C)CC(=O)N(C)[C@@H](C(C)C)C(=O)O[C@@H]2C)c(N)c1=O` [Dactinomycin], the relative viability is -0.00158 ± 0.00097 under setting [1], 0.00574 ± 0.0057 under setting [2], -0.00171 ± 0.00059 under setting [3] and 0.00607 ± 0.0081 under setting [4].

Regarding `O=C(CCCCCCC(=O)Nc1ccccc1)NO` [Vorinostat; SAHA], the relative viability was 0.83 ± 0.15 under setting [1], 0.868 ± 0.073 under setting [2], 0.891 ± 0.17 under setting [3] and 1 ± 0.19 under setting [4].

In the case of `Nc1ncnc2c1c(-c1cccc(OCc3ccccc3)c1)cn2C1CC(CN2CCCC2)C1` (configuration not stated), the relative viability reads like this: under setting [1], 0.733 ± 0.037; under setting [2], 0.748 ± 0.028; under setting [3], 0.287 ± 0.021; under setting [4], 0.333 ± 0.059.

On to `CNNCc1ccc(C(=O)NC(C)C)cc1` [Procarbazine hydrochloride; Procarbazine], for which the relative viability runs as follows: under setting [1], 0.962 ± 0.15; under setting [2], 0.915 ± 0.14; under setting [3], 0.997 ± 0.12; under setting [4], 0.967 ± 0.06.

In the case of `Cn1c(=O)c(F)c(Nc2ccc(I)cc2F)c2c(=O)n(C[C@@H](O)CO)cnc21`, the relative viability amounted to 0.156 ± 0.017 under setting [1], 0.1847 ± 0.0015 under setting [2], 0.0544 ± 0.0097 under setting [3] and 0.0397 ± 0.0058 under setting [4].

`CO[C@H]1C(=O)[C@]2(C)[C@@H](OC)C[C@H]3OC[C@@]3(OC(C)=O)[C@H]2[C@H](OC(=O)c2ccccc2)[C@]2(O)C[C@H](OC(=O)[C@H](O)[C@@H](NC(=O)OC(C)(C)C)c3ccccc3)C(C)=C1C2(C)C` [Cabazitaxel]: the relative viability is 0.487 ± 0.065 under setting [1], 0.349 ± 0.054 under setting [2], 0.541 ± 0.061 under setting [3] and 0.421 ± 0.077 under setting [4].

In the case of `Fc1cc(-c2cccc3ncc(-c4cnn(C5CCNCC5)c4)nc23)cc(F)c1CN1CCOCC1`, the relative viability by setting is: under setting [1], 0.927 ± 0.076; under setting [2], 0.889 ± 0.13; under setting [3], 1.11 ± 0.12; under setting [4], 1.05 ± 0.15.
